Assay outcomes as filed in PubChem BioAssay.
TSHR antagonist: Antagonists of the Thyroid Stimulating Hormone Receptor: HTS campaign | Thyrotropin receptor (Homo sapiens), P16473 | TSHR-expressing cells, TSH-stimulated cAMP HTRF, 2 h; stronger effect = lower value | activity change, negative = inhibition, % at 11.5 µM | actives 0.2% (n = 330,000);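 active = activity change below a set negative limit, meaning inhibition stronger than a set level, cut at about -70% in these data; inconclusive = activity change between two set negative limits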; also: % is scaled to controls: 0 for no effect and ±100 for the full control effect
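Antagonism was scored as loss of TSH-driven cAMP in TSHR cells, stimulated with 4nM TSH (EC80) for 2 hours at 37 deg C and detected by homogeneous HTRF competition immunoassay.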
Six1-Eya2 inh: qHTS Assay for Inhibitors of the Six1/Eya2 Interaction. AlphaScreen GST-Six1/His-Eya2 binding, biochemical; stronger effect = lower value. activity change, % (test concentration not listed). actives 0.56% (n = 360,000). AID 651725, 2012; also: % is scaled to controls: 0 for no effect and ±100 for the full control effect
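AlphaScreen with GST-Six1 and His-Eya2 (5X mix: 250 nM and 500 nM), glutathione donor and nickel acceptor beads; buffer 50 mM Tris pH 8.0, 300 mM NaCl, 1 mM TCEP; 1 h at 37 C in the dark.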
BCR signal inh: qHTS Assay to Find Inhibitors of Chronic Active B-Cell Receptor Signaling. actives 0.05% (n = 340,000). AID 493014, 2011. ABC-DLBCL IkBa-CBG/CBR reporter, luminescence ratio, 4 h. Potency, µM (top dose mostly 46.1 µM), for inactives: at the highest dose activity change, negative = inhibition, actives largely listed as inhibitors; active = well fitted inhibition curve with a large enough effect in the signal ratio, with a control signal flat, not every such curve was filed as active; inconclusive = small, poorly fitted or top-dose-only effect, or effect the other way, or a change in a side signal; the % refers to the signal ratio;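 also: potency is read from the fitted curve at half-maximal effect; plate controls were basal doxycycline-induced cells for no effect and cells given 10 µM MG132 for full effect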
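Compounds up to 46 uM were incubated four hours with TMD8 cells whose green CBG68 luciferase is fused to IkappaBalpha; red CBR luminescence normalised the signal, and concentration-effect curves were fitted to fusion, red and ratio data.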
CtBP-E1A blk: qHTS Assay for Inhibitors of the CtBP/E1A Interaction. AlphaScreen GST-E1A/His-CtBP binding, 1536-well; stronger effect = lower value. activity change, % (no concentration beside the values). actives 0.49% (n = 340,000). AID 651724, 2012; also: % is scaled to controls: 0 for no effect and ±100 for the full control effect
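Protein mix (5X: 125 nM each GST-E1A, His-CtBP) was incubated with pinned compound 2 h at 37 deg C in dark, in 50 mM Tris pH 8.0 buffer with 300 mM NaCl. Glutathione donor and nickel acceptor beads followed; AlphaScreen signal read after 1 h.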
S-ASM inh: Inhibitors of Secretory Acid Sphingomyelinase (S-ASM): qHTS; AID 504937, 2011; Potency, µM (series often up to 57.5 µM), without a hit: at the top dose activity change, negative = inhibition, usual class: inhibitors; Sphingomyelin phosphodiesterase (Homo sapiens), P17405; placental ASM, HMU-PC fluorogenic substrate, 60 min; actives 0.006% (n = 340,000); active = well fitted inhibition curve with a large enough effect; inconclusive = small, poorly fitted or top-dose-only effect; inactive = no such curve, though single readings can be large or run the other way; also: potency is read from the fitted curve at half-maximal effect
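Human placenta-derived ASM enzyme was preincubated with compound for 10 minutes at room temperature, then given fluorogenic substrate HMU-PC0 (9 uM final) for 60 minutes at 37 °C; a pH 10 stop preceded fluorescence reading at Ex 386/Em 447 nm.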
Starred values were filed as active, the others as inactive; ? = inconclusive; nt = no result given. Rows were chosen to be rich in hits. Some 0.85% of all compounds tested hit in one or more screens of this group. Rule as the data show it, unless noted: active = activity change below about -65%; inconclusive = mostly about -30% to -63%; inactive = weaker than that.

SMILES | TSHR antagonist | Six1-Eya2 inh | BCR signal inh | CtBP-E1A blk | S-ASM inh
COc1ccccc1NCC(=O)N/N=C/c1c(O)ccc2ccccc12 | -1 | -11 | ? | -21 | 40%
Cc1nn(-c2ccccc2)c2[nH]c(=O)c(CNc3ccc(N4CCOCC4)cc3)cc12 | -17 | -70* | ? | -69* | -1%
CC(C)CN(CCCNC(=O)c1cc(=O)[nH]c2ccc(S(=O)(=O)N3CCCCCC3)cc12)CC(C)C | nt | nt | 0% | nt | nt
CS(=O)(=O)c1ncc(Cl)c(C(=O)Nc2ccc(OC(F)F)cc2)n1 | -74* | 2 | ? | 0 | 2%
Cc1cccc(NC(=O)CSc2c(C)cnc3c2c(=O)n(C)c(=O)n3C)c1C | nt | nt | 4% | nt | nt
O=C(NNC(=O)C12CC3CC(CC(C3)C1)C2)c1ccccn1 | -4 | -66* | ? | -19 | 2%
CC(C)C(=O)NC(c1cccc([N+](=O)[O-])c1)c1ccc2cccnc2c1O (stereo not drawn) | -6 | -94* | -14% | -2 | -5%
CC(=O)N1CCc2c(sc3c2c(=O)n(-c2ccccc2Cl)c(=O)n3C)C1 | nt | nt | -7% | nt | nt
CC(C)(C)c1nnc(N/N=C/c2ccccc2O)n(N)c1=O | -5 | -91* | -29% | -2 | -1%
COc1ccc(/C=N/NC(=O)CCn2cnc(-c3ccccc3)c2-c2ccccc2)cc1 | 6 | -24 | 23µM* | -22 | -14%
COC(=O)c1ccccc1NC(=O)C1(c2cccs2)CCOCC1 | nt | nt | 4% | nt | nt
Clc1nc(-c2ccccn2)nc2scc(-c3ccccc3)c12 | 33 | -73* | ? | -9 | 6%
Cc1nnc(N/N=C/c2ccc([N+](=O)[O-])cc2)n1N | 14 | -68* | ? | ? | -2%
CC(Sc1nnc(NCc2ccccc2)s1)C(=O)Nc1ccc2c(c1)C(=O)c1ccccc1C2=O (stereo not drawn) | 19 | -66* | ? | -82* | -15%
Nc1ccc(O)c2c1C(=O)c1ccccc1C2=O | -2 | -85* | 11% | -86* | -17%
Cc1ccc(-n2ncc3c(NC4CCCCC4)ncnc32)cc1 | nt | nt | 12% | nt | nt
COc1cccc(NC(=O)Nc2ccc3nc(N4CCN(C)CC4)cc(C)c3c2)c1 | nt | nt | 0% | nt | nt
CNc1c(NC(=O)c2ccc3c(c2)OCO3)c(=O)oc2ccccc12 | -136* | 13 | ? | -1 | -5%
CCOC(=O)c1c(S(=O)(=O)NCC(=O)N(C)Cc2ccccc2)c(C)n(C)c1C | nt | nt | -7% | nt | nt
COc1cc2c(cc1OC)-c1cc(NC3CC3)nc(=O)n1CC2 | -1 | ? | -88% | ? | 19%
COc1ccc(N/C=C/c2nc(SC)nnc2C)cc1 | -4 | -72* | 0% | -85* | -17%
CCC(=O)NC(c1ccc(C)cc1)c1cc(Cl)c2cccnc2c1O (stereo not drawn) | 40 | nt | -7% | nt | 4%
CCOc1ccccc1Oc1nc(C)nc2c1oc1ccccc12 | nt | nt | 13µM* | nt | nt
FC(F)(F)c1cnc(C(c2ccccn2)c2ncn[nH]2)c(Cl)c1 (stereo not drawn) | 13 | -89* | -8% | ? | 3%
COc1ccc(C(=O)N/N=C/c2cccc3cccnc23)cc1 | -5 | -90* | ? | -93* | 0%
COc1ccc(CNC(=O)C(CCSC)NS(=O)(=O)c2ccc3c(c2)oc(=O)n3C)cc1 (stereo not drawn) | nt | nt | -3% | nt | nt
COc1ccc(Cl)cc1NC(=O)C1CCN(C(=O)C2CC(=O)N(c3ccc(C)cc3)C2)CC1 (stereo not drawn) | -113* | 9 | -11% | 7 | 2%
